Measured values: PubChem BioAssay (NCATS)
Inconclusive results are not listed. Active and inactive are the calls of the source. Unless noted, calls follow the shape of the dose curve; as a rule, active = well fitted curve in the direction sought with a large enough effect; inconclusive = small, poorly fitted or top-dose-only effect, or another doubt; inactive = no such curve, though single readings can be large; an effect the other way counts as inactive or inconclusive.

Key:
[1] = Cellular Toxicity (caspase-3) HUV-EC-C (AID 656)
Procedure, shortened: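 Concentration-dependent caspase 3/7 induction was assessed in HUV-EC-C cells exposed for 16 hours. Data scaled between DMSO and tamoxifen (100 uM) controls.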

[2] = Cellular Toxicity (caspase-3) BJ (AID 658)
Procedure, shortened: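 Caspase-Glo 3/7 luminescence, read 1 hr after reagent at room temperature, in normal BJ fibroblasts exposed 16 hours at 37 °C. AC50 values from Hill-equation concentration-response, scaled between DMSO basal and 10 uM staurosporine as 100%.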

[3] = Cellular Toxicity (caspase-3) MRC-5 (AID 659)
Procedure, shortened: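 Luminescent Caspase-Glo 3/7 read-out (1 h, room temperature) after a 16 h, 37 °C compound exposure of MRC-5 lung fibroblasts at 1500 cells/well. Concentration-response AC50 from Hill equation; 0% DMSO, 100% 10 uM staurosporine.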

[4] = Cellular Toxicity (caspase-3) Mesangial (AID 660);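 also: combined caspase 3 and 7 activity read by Caspase-Glo luminescence; cells exposed to compound for 16 h before the caspase read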
Procedure, shortened: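 AC50 values come from Hill-equation fits of caspase 3/7 activation, measured as Caspase-Glo luminescence in human glomerular mesangial cells exposed to compound for 16 h at 37 °C; 100% set by 100 uM tamoxifen.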

[5] = Cellular Toxicity (caspase-3) SK-N-SH (AID 661)
Procedure, shortened: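 Apoptosis readout in SK-N-SH neuroblastoma: Caspase-Glo 3/7 luminescence following 16 hr treatment in complete culture medium. Normalization used DMSO and 10 uM staurosporine controls.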

[6] = Cellular Toxicity (caspase-3) N2a (AID 665);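 also: compound exposure lasted 16 h at 37 °C before readout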
Procedure, shortened: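 Concentration-response qHTS: compound-induced caspase-3/7 luminescence in N2a cells (16 h, 37 °C), relative to DMSO and 10 uM staurosporine controls; AC50 obtained using the standard Hill equation.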

[7] = Cellular Toxicity (caspase-3) NIH 3T3 (AID 666)
Procedure, shortened: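 Activity: caspase-3/7 induction, NIH 3T3 cells, 16 hr treatment at 37°C, luminescent Caspase-Glo detection; AC50 via Hill equation.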

[8] = Cellular Toxicity (caspase-3) Renal Proximal Tubule (AID 667);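 also: cells exposed to compound for 16 hours at 37 °C before detection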
Procedure, shortened: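 Caspase-Glo 3/7 read-out, rat primary kidney proximal tubule cells. Compound exposure 16 h, 37 °C; detection after 1 h at RT. Activity scaled to DMSO and 10 uM staurosporine.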

[9] = Cell Viability - LYMP2-001 (AID 921);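 also: series mostly up to about 92 µM; cells exposed to compound for 24 h at 37 °C; nearly all actives have a fitted effect of over 70% in size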
Procedure, shortened: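 A lymphoblastoid cell line of human origin was treated with library compounds across a concentration series for 24 hours, and viable cell number was estimated from ATP-driven luciferase light output. Hill modeling gave AC50.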

[10] = MultiTox-Fluor Cytotoxicity Assay - LYMP1-001 - Dead Cells (AID 946)
Procedure, shortened: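 AC50 from Hill fit of concentration-response; data normalized to DMSO (basal) and 15 uM tetraoctylammonium bromide (100%). LYMP1-001 lymphoblastoid cells, 2500/well, 16 hr compound at 37 C; dead-cell protease fluorescence, Ex/Em 485/520.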

[11] = MultiTox-Fluor Cytotoxicity Assay - LYMP1-001 - Live Cells (AID 947)
[12] = MultiTox-Fluor Cytotoxicity Assay - LYMP1-002 - Live Cells (AID 955)
Procedure, shortened: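 In this qHTS viability format, lymphoblastoid cells (LYMP1-002, human) received compound for 16 hr at 37 C. Fluorogenic GF-AFC cleavage by viable cells was detected at 405/510 nm after 1 h at room temperature.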

[13] = MultiTox-Fluor Cytotoxicity Assay - LYMP1-002 - Dead Cells (AID 960); also: nearly all actives have a fitted effect of over 60% in size
Procedure, shortened: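 Concentration-dependent increases in membrane-leaked protease activity are quantified in LYMP1-002 cells after 16 hr treatment; values are normalized against DMSO and tetraoctylammonium bromide (15 uM) controls and AC50 derived by Hill modeling.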

[14] = MultiTox-Fluor Cytotoxicity Assay - LYMP1-003 - Dead Cells (AID 961); also: nearly all actives have a fitted effect of over 70% in size
Procedure, shortened: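 Human lymphoblastoid LYMP1-003 cells (2500/well) were treated with compounds for 16 hr at 37 C in complete medium. Dead-cell protease release was read by bis-AAF-R110 fluorescence (Ex/Em 485/520). AC50 came from Hill fits, normalized to DMSO and 15 uM tetraoctylammonium bromide.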

[15] = MultiTox-Fluor Cytotoxicity Assay - LYMP1-003 - Live Cells (AID 962);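 also: cytotoxic hits lower the live-cell protease signal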
Procedure, shortened: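 Human lymphoblastoid line LYMP1-003 in complete culture medium, treated 16 hr with titrated compounds. Viable cells quantified via cell-permeant GF-AFC substrate fluorescence; AC50 derived by Hill fitting.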

[16] = Cell Viability - LYMP1-003 - Assay at 24 hr (AID 963)
Procedure, shortened: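 The lymphoblastoid line was treated with titrated compounds for 24 hours, and viable cell number estimated from luciferase-based ATP luminescence.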

[17] = Cell Viability - LYMP1-003 - Assay at 40 hr (AID 964); also: series mostly up to about 92 µM; nearly all actives have a fitted effect of over 60% in size
Procedure, shortened: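 Acute toxicity is scored as a concentration-dependent loss of intracellular ATP in LYMP1-003 cells (2500/well, complete medium) after 40 hr at 37 C, measured by CellTiter-Glo luminescence; AC50 values derive from standard Hill modelling.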

[18] = Cell Viability - LYMP2-003 (AID 965);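 also: cells exposed to compounds for 24 h before reading; nearly all actives have a fitted effect of over 50% in size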
Procedure, shortened: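 qHTS, human lymphoblastoid line, 2500 cells/well, complete medium. 24 h drug, 37 C. ATP-based luminescent readout; Hill-fit AC50.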

[19] = qHTS assay for small molecule agonists of the antioxidant response element (ARE) signaling pathway measured by Nrf2-dependant transcriptional activity (AID 720636; active = well fitted curve in the direction sought with a large enough effect in the repeat runs; an effect the other way counts as inactive or inconclusive;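 also: HepG2 cells with an ARE-driven luciferase reporter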)
Procedure, shortened: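 Attachment 6 hr at 37 C, then compound versus DMSO vehicle for 16 hr in ARE-luc HepG2 cells (1% dialyzed FBS); luminescence recorded 30 min after ONE-Glo addition at room temperature.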

[20] = qHTS assay for small molecule antagonists of the retinoid-related orphan receptor gamma (ROR-gamma) signaling pathway - cell viability counter screen (AID 720652; active = well fitted curve in the direction sought with a large enough effect in the repeat runs; an effect the other way counts as inactive or inconclusive;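 also: CHO reporter cells with doxycycline-induced ROR-gamma expression; series mostly up to about 92 µM; compound exposure lasted 16 hr before ATP read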)
Procedure, shortened: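 ATP-based viability readout in the ROR-gamma reporter CHO cells after 16 hr compound exposure under doxycycline induction.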

Measured: Potency

Oc1c(Cl)c(Cl)c(Cl)c(Cl)c1Cl
inactive: all assays above
